Hits are enriched below; roughly 2.3% of the tested compounds scored in any of these assays.
Tau fluor counter: counter-screen for tau fibril formation inhibitors | tau K18 P301L Alexa594 fluorescence, heparin fibrillization | Potency, µM (series often up to 57.7 µM), inactives show at the top dose activity change, negative = decrease | 280,000 compounds, 0.93% hits | AID 1463; further: potency means the concentration at half of the fitted maximal effect; nearly all actives have a fitted effect of over 55% in size
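Human K18 P301L tau (15 uM unlabeled plus 0.24 uM Alexa 594-labeled, final) in 100 mM sodium acetate pH 7 was mixed with compound and 20 uM heparin and incubated 6 hr at 37 C.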
USP1-UAF1 inh: USP1/UAF1 (human) deubiquitinase inhibition; Potency, µM (top dose mostly 57.1 µM), for the others: top-dose activity change, negative = inhibition, usual class: inhibitors; 390,000 compounds, 0.23% hits; recombinant USP1/UAF1, Ub-Rhodamine cleavage fluorescence; AID 743255; further: potency means the concentration at half of the fitted maximal effect; nearly all actives have a fitted effect of over 60% in size
Target sequence (O94782 whole entry, looked up): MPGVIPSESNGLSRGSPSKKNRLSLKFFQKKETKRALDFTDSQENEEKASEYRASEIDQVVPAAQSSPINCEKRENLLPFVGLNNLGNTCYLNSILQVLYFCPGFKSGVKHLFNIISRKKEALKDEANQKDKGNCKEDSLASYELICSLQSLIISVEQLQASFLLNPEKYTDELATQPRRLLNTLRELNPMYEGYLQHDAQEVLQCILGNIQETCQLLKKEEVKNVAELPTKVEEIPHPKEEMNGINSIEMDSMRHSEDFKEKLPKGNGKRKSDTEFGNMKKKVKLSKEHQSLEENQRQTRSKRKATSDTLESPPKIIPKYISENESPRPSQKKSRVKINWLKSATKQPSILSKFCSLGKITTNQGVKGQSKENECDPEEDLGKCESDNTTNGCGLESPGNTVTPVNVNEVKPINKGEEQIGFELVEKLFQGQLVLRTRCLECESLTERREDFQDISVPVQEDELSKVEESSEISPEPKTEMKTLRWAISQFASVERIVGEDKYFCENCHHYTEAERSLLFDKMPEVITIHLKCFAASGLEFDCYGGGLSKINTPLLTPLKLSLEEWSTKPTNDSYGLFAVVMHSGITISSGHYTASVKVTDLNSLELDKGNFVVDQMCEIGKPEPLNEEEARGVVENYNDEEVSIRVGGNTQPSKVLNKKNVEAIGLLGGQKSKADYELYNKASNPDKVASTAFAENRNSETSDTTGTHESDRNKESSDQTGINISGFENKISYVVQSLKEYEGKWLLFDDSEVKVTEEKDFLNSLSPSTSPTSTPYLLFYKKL
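1 nM enzyme complex + cpd, 15 min RT; start with Ub-Rho 150nM final; kinetic fluorescence ex 480/em 540, 6 reads q60 s. Buffer 50mM HEPES pH 7.8, 0.5mM EDTA, 0.1 mg/ml BSA, 1mM TCEP, 0.01% Tween-20.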
Tau fibril FP: inhibitors of human tau fibril formation; K18 P301L tau heparin fibrillization, Alexa594 FP, 6 h; P10636; Potency, µM (top dose mostly 57.7 µM), for inactives: at the highest dose activity, negative = inhibition, usual class: inhibitors; 280,000 compounds, 0.39% hits; further: potency means the concentration at half of the fitted maximal effect; nearly all actives have a fitted effect of over 55% in size
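Human tau K18 […] P301L fragment, 15 uM unlabeled plus 0.24 uM Alexa 594-labeled tau (final), with compound and 20 uM heparin in 100 mM sodium acetate pH 7; 6 hr at 37 C, then Alexa 594 FP read.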
Tau fibril ThT: inhibitors of human tau fibril formation, thioflavin T binding; P10636; recombinant tau K18 P301L (four-repeat tau fragment), heparin-induced fibrillization, ThT fluorescence; Potency, µM (doses to about 57.4 µM), for the others: at the top dose activity, negative = inhibition, most hits filed as inhibitors; 270,000 compounds, 2.1% hits; further: potency means the concentration at half of the fitted maximal effect; nearly all actives have a fitted effect of over 55% in size
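Tau K18 P301L fragment (15 uM unlabeled plus 0.24 uM Alexa 594-labeled) in 100 mM sodium acetate pH 7 with compound, fibrillization induced by 20 uM heparin for 6 hr at 37 C. Thioflavin T (30 uM) added, fluorescence read after 1 hr (ex 450, em 510 nm).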
Coupling enz: inhibits coupling enzyme system, counter-screen for aldolase hits | coupling enzyme system counterscreen, AmpLite Red fluorescence | activity change, negative = inhibition, % at 58.2 µM, hits read low | 290,000 compounds, 0.67% hits | AID 2472; in the data active means activity change below about -30%
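Fluorescence at 525 nm excitation and 598 nm emission measured inhibition of the coupled detection system without aldolase. Compounds (at 57.5 uM final) were preincubated 10 min at room temperature with coupling enzyme reagent before a 20 min substrate/AmpLite Red step.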
Active calls of the source: *; ? = inconclusive; . = not tested or not shown; ! = a repeat was not active; [ ] = another dose, or the depositor's remark. Unless noted, the call rests on the fitted dose curve; in most records, active means well fitted curve in the direction sought with a large enough effect; inconclusive means small, poorly fitted or top-dose-only effect, or another doubt; inactive means no such curve, though single readings can be large; an effect the other way counts as inactive or inconclusive. On the % scale 0 is the no-effect control and ±100 the full control effect.

SMILES	Tau fluor counter	USP1-UAF1 inh	Tau fibril FP	Tau fibril ThT	Coupling enz
Cc1ccc(N2C(=O)NC(=O)/C(=C\c3ccc(N4CCOCC4)cc3)C2=O)cc1	-13%	-3%	-11%	?	0
NCCc1cc(O)c(O)cc1O	10µM*[quencher]	?	25µM*	7.1µM*	-57*
CCOC(=O)c1ccc(N2C(=O)c3n[nH]c(-c4cccs4)c3C2c2ccc(C(C)(C)C)cc2)cc1 (stereo unspecified)	-20%	?	?	-2%	.
C[C@]12Cc3cn4c(nc3C=C1CCC1C2CC[C@@]2(C)[C@H]1CC[C@@]2(O)C#N)nc1ccccc14 (stereo partly specified)	-2%	.	-4%	-7%	.
Cc1ccc(/C=C2\C(=O)NC(=S)N(c3ccc(F)cc3)C2=O)o1	.	?	.	.	0
C/C=C1\C[N@@+]2(C)CC[C@@]34C(=C(C=O)[C@H]1C[C@H]32)Nc1ccccc14	.	.	.	.	-2
C=C(C)C1CCC(C)=CC1c1c(O)cc(O)cc1CCCCC (stereo unspecified)	28µM*[quencher]	.	8%	?	-7
Cc1ccc(/C=C2\C(=O)NC(=S)N(c3ccc(F)cc3)C2=O)s1	-10%	-18%	-2%	?	1
Cc1cc(C)cc(N2C(=O)/C(=C\c3ccc(N4CCN(C)CC4)o3)C(=O)NC2=S)c1	-9%	32µM*	-3%	?	0
CCCCC/C=C\C/C=C\C/C=C\C/C=C\CCCC(=O)O	?	.	?	28µM*!	-3
CN(C)c1ccc(C=C2C(=O)NC(=S)NC2=O)cc1[N+](=O)[O-]	?	-26%	?	32µM*	1
CC(=O)c1ccc(NC(=O)CSc2nc(=O)cc(N)n2-c2ccccc2)cc1	-14%	-10%	6%	?	-1
CCN(CC)c1ccc(/C=C2\C(=O)NC(=S)N(C)C2=O)o1	-10%	?	6%	14µM*	1
CN(C)c1ccc(/C=C/C=C/c2sc3ccccc3[n+]2C)cc1	?	-26%	?	6.3µM*	-1
CC[n+]1c(-c2ccccc2)c2cc(N)ccc2c2ccc(N)cc21	?	?	11µM*	4µM*	-44*
CCN(CC)c1ccc(/C=C/[N+](=O)[O-])cc1	?	?	-9%	16µM*	-1
COc1ccc(N2C(=O)/C(=C/C=C/c3ccccc3[N+](=O)[O-])C(=O)NC2=S)cc1	?	?	?	28µM*	3
COc1ccc(N2C(=O)/C(=C/c3ccc(N(C)C)o3)C(=O)NC2=S)cc1	.	?	.	.	-1
CC1[C@H]2Cc3ccc(O)cc3[C@]1(C)CCN2CCc1ccccc1 (stereo partly specified)	.	-14%	.	.	.
COc1cccc2c1cc([N+](=O)[O-])c1c(C(=O)O)cc3c(c12)OCO3	?	-11%	-2%	14µM*	15
CCOC(=O)c1c(-n2c(C)cc(/C=C3/C(=O)NC(=O)N(CC)C3=O)c2C)sc2c1CCCC2	.	-11%	.	.	.
S=C(S)N1CCCC1	-14%	-21%	?	32µM*	-21
CN1CC[C@@]2(C)c3cc(O)ccc3N(C)C12 (stereo partly specified)	?	.	8.9µM*	7.1µM*	.
COc1ccc(N2C(=O)NC(=O)/C(=C\c3ccc([N+](=O)[O-])s3)C2=O)cc1	?	16µM*	?	14µM*	-12
COc1cc(C(=O)NCCSc2c(-c3ccccc3)[nH]c3ccccc23)cc(OC)c1OC	8.9µM*[quencher]	-14%	-2%	-9%	.
SMILES	Tau fluor counter	USP1-UAF1 inh	Tau fibril FP	Tau fibril ThT	Coupling enz
CC(=O)CC(c1ccccc1)c1c(O)c2ccc(O)cc2oc1=O (stereo unspecified)	.	.	.	.	8
COc1ccc(CNC(=O)c2cnn3c(C)c(Cc4ccc(F)cc4)c(C)nc23)cc1	-9%	?	6%	-8%	.
CCOC(=O)c1cc(CC)sc1/N=C/C1C(=O)NC(=S)NC1=O	-12%	?	-10%	?	-39*
CC(=O)[O][Hg][c]1ccccc1	?	.	?	?	-48*
CN(C)C1C(=O)C(C(N)=O)=C(O)[C@@]2(O)C(=O)C3=C(O)c4c(O)cccc4[C@](C)(O)C3C(O)C12 (stereo partly specified)	?	.	?	?	-7
Cc1cc(NC(=O)c2cc(-c3cccc(Cl)c3)on2)nn1Cc1ccc(Cl)cc1	-12%	?	-2%	-3%	.
O=c1ccc2cc(OC3OC(CO)C(O)C(O)C3O)c(O)cc2o1 (stereo unspecified)	2%	.	3%	4%	9
CCOC(=O)CCN(SN(C)C(=O)Oc1cccc2c1OC(C)(C)C2)C(C)C	.	.	.	.	-2
CCOC(=O)c1ccc(NC(=O)CSc2cc(=O)n(CC)c3ccccc23)cc1	-22%	-19%	?	4%	.
C[C@]12C=CC(=O)C=C1CCC1C2=CC[C@]2(C)[C@@H](C(=O)CN3CCN(c4cc(N5CCCC5)nc(N5CCCC5)n4)CC3)CC[C@@H]12 (stereo partly specified)	-11%	.	?	?	.
COc1cccc(N2C(=O)/C(=C/c3ccc(C)o3)C(=O)NC2=S)c1	.	-19%	.	.	1
COc1ccc(C(O)P(=O)(OC2CCCCC2)c2ccc(N(C)C)cc2)cc1OC (stereo unspecified)	-3%	-14%	?	-9%	0
O=C(Cn1c(=O)nc(-c2ccccc2)c2cc(Cl)ccc21)NCc1ccccc1	11%	?	-9%	10%	.
COc1cc2c(cc1OC)-c1c(OC)c(OC)cc3c1C(C2)N(C)CC3 (stereo unspecified)	-19%	?	4%	?	-42*
O=[N+]([O-])c1ccc(NCc2ccc(Cl)cc2)c2ccncc12	.	?	.	.	-19
CC(=O)Nc1c2sscc-2n(C)c1=O	-18%	.	?	16µM*	-1
O=C(OCC(=O)c1ccc([N+](=O)[O-])cc1)/C(=C\c1ccc(Cl)cc1)NC(=O)c1ccccc1	?	-19%	-8%	13µM*	-1
Cc1cc(C(=O)O)sc1C(N)C(=O)O (stereo unspecified)	-16%	.	-15%	?	1
Cc1ccc(N2C(=O)NC(=O)/C(=C\c3ccc([N+](=O)[O-])o3)C2=O)cc1	-15%	.	?	22µM*	-4

Screening data (PubChem)
